Calls of active or inactive are those of the source. Rule for the calls: active = hit-call score of the fitted dose curve at least 0.9, where 1 is the maximum; inactive = score below 0.9.

Common to all, as to conditions: mRNA level, 48 h; actives raise or lower the signal
Read-out in test [1]: Cyclin D2 (CCND2), CCND2 (gene 894)
Briefly: LTEA_HepaRG_CCND2: Life Technologies and Expression Analysis (LTEA) Assay for Cyclin D2 (CCND2) using HepaRG (AID 2283449).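 Note: CCND2 transcript measured by TaqMan qRT-PCR and normalised to three housekeeping genes.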 The method in brief:
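Chemicals in 0.5% DMSO, eight half-log concentrations from 100 uM top, were applied in duplicate for 48 h to human HepaRG cells in serum-free induction medium. CCND2 mRNA by TaqMan qRT-PCR, normalised to ACTB/GAPDH/POLR2A; bidirectional fit versus DMSO.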

Read-out in test [2]: Cyclin Dependent Kinase Inhibitor 1A (CDKN1A), CDKN1A (gene 1026)
Briefly: LTEA_HepaRG_CDKN1A: Life Technologies and Expression Analysis (LTEA) Assay for Cyclin Dependent Kinase Inhibitor 1A (CDKN1A) using HepaRG (AID 2283450). The method in brief: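 Gain or loss of CDKN1A transcript is scored by bidirectional fitting against 0.5% DMSO vehicle. Human HepaRG cultures receive chemicals for 48 h across an 8-point series peaking at 100 uM; expression comes from qRT-PCR.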

Read-out in test [3]: Cyclin D1 (CCND1), CCND1 (gene 595)
Briefly: LTEA_HepaRG_CCND1: Life Technologies and Expression Analysis (LTEA) Assay for Cyclin D1 (CCND1) using HepaRG (AID 2283451). In outline:
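Expression change is measured by qRT-PCR in HepaRG cells after 48 h treatment across eight concentrations topping at 100 uM, with duplicate wells and DMSO (0.5%) serving as baseline for bidirectional fitting.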

Read-out in test [4]: catalase (CAT), CAT (gene 847)
Description: LTEA_HepaRG_CAT: Life Technologies and Expression Analysis (LTEA) Assay for catalase (CAT) using HepaRG (AID 2283452). In outline: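 HepaRG cells in serum-free induction medium, 0.5% DMSO vehicle, exposed 48 h in duplicate over 8 half-log concentrations from 100 uM. CAT mRNA measured by qRT-PCR, normalized to ACTB, GAPDH, POLR2A; bidirectional fit versus DMSO.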

Read-out in test [5]: flavin-containing dimethylaniline monooxygenases 3 (FMO3), FMO3 (gene 2328)
Briefly: LTEA_HepaRG_FMO3: Life Technologies and Expression Analysis (LTEA) Assay for flavin-containing dimethylaniline monooxygenases 3 (FMO3) using HepaRG (AID 2283453). The method in brief: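 Differentiated HepaRG cells in serum-free induction medium, exposed 48 h in duplicate to 8 half-log concentrations up to 100 uM in 0.5% DMSO. FMO3 mRNA by qRT-PCR, normalized to ACTB, GAPDH, POLR2A; bidirectional fit vs DMSO.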

Read-out in test [6]: Cytochrome P450 (CYP1A1), CYP1A1 (gene 1543)
Briefly: LTEA_HepaRG_CYP1A1: Life Technologies and Expression Analysis (LTEA) Assay for Cytochrome P450 (CYP1A1) using HepaRG (AID 2283454). In outline:
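Using HepaRG cultures with 0.5% DMSO as vehicle, eight-concentration exposures (max 100 uM) lasted 48 h. Transcript levels were measured by TaqMan qRT-PCR and normalized to ACTB, GAPDH and POLR2A.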

Read-out in test [7]: CFLAR gene, CFLAR (gene 8837)
Description: LTEA_HepaRG_CFLAR: Life Technologies and Expression Analysis (LTEA) Assay for CFLAR gene using HepaRG (AID 2283455). The method in brief: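 Differentiated HepaRG cells in serum-free induction medium were exposed 48 h in duplicate to eight half-log concentrations up to 100 uM in 0.5% DMSO; mRNA measured by TaqMan qRT-PCR, normalized to ACTB, GAPDH, POLR2A; bidirectional fitting versus DMSO.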

Read-out in test [8]: Forkhead box O1 (FOXO1), FOXO1 (gene 2308)
Description: LTEA_HepaRG_FOXO1: Life Technologies and Expression Analysis (LTEA) Assay for Forkhead box O1 (FOXO1) using HepaRG (AID 2283456). In outline: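 Differentiated HepaRG cells, in serum-free induction medium with 0.5% DMSO, exposed 48 h in duplicate to 8-point half-log series from 100 uM. FOXO1 mRNA measured by TaqMan qRT-PCR, normalized to ACTB, GAPDH, POLR2A; bidirectional fit versus DMSO.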

Read-out in test [9]: growth arrest and DNA damage 45 (GADD45A), GADD45A (gene 1647)
Description: LTEA_HepaRG_GADD45A: Life Technologies and Expression Analysis (LTEA) Assay for growth arrest and DNA damage 45 (GADD45A) using HepaRG (AID 2283458). In outline: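 Cells plated and cultured 48 h, switched to serum-free induction medium, then dosed for 48 h (100 uM top, half-log dilutions, 0.5% DMSO). RNA was isolated and transcript measured by Fluidigm qRT-PCR.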

Read-out in test [10]: Forkhead box O3 (FOXO3), FOXO3 (gene 2309)
Description: LTEA_HepaRG_FOXO3: Life Technologies and Expression Analysis (LTEA) Assay for Forkhead box O3 (FOXO3) using HepaRG (AID 2283459). The method in brief: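 Differentiated human HepaRG cells, 48 h post-plating, exposed in duplicate for 48 h in serum-free induction medium; 8-point half-log series from 100 uM in 0.5% DMSO. FOXO3 mRNA by TaqMan qRT-PCR, normalized to ACTB/GAPDH/POLR2A; bidirectional fit versus DMSO.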

Read-out in test [11]: ABC Transporter (ABCB1), ABCB1 (gene 5243)
Briefly: LTEA_HepaRG_ABCB1: Life Technologies and Expression Analysis (LTEA) Assay for ABC Transporter (ABCB1) using HepaRG (AID 2283460). In outline:
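HepaRG cells exposed in duplicate for 48 h in serum-free induction medium to eight half-log concentrations up to 100 uM in 0.5% DMSO. ABCB1 mRNA quantified by qRT-PCR, normalised to ACTB, GAPDH and POLR2A; fitted bidirectionally versus DMSO.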

Read-out in test [12]: growth arrest and DNA damage 45 (GADD45B), GADD45B (gene 4616)
Briefly: LTEA_HepaRG_GADD45B: Life Technologies and Expression Analysis (LTEA) Assay for growth arrest and DNA damage 45 (GADD45B) using HepaRG (AID 2283461). In outline: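 Human HepaRG monolayers receive chemicals for 48 h at eight half-log concentrations, highest 100 uM, in 0.5% DMSO. Expression is measured by TaqMan qRT-PCR and normalized to ACTB, GAPDH and POLR2A.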

Read-out in test [13]: ABC Transporter (ABCB11), ABCB11 (gene 8647)
Description: LTEA_HepaRG_ABCB11: Life Technologies and Expression Analysis (LTEA) Assay for ABC Transporter (ABCB11) using HepaRG (AID 2283463). The method in brief:
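Differentiated human HepaRG cells in serum-free induction medium, dosed in duplicate for 48 h. Eight-point half-log series from 100 uM in 0.5% DMSO; ABCB11 mRNA by qRT-PCR, normalized to ACTB, GAPDH, POLR2A, fitted bidirectionally versus DMSO.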

Read-out in test [14]: ABC Transporter (ABCC2), ABCC2 (gene 1244)
Description: LTEA_HepaRG_ABCC2: Life Technologies and Expression Analysis (LTEA) Assay for ABC Transporter (ABCC2) using HepaRG (AID 2283464). In outline:
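After plating and 48 h culture, HepaRG medium is replaced with serum-free induction medium and chemicals are added (8 concentrations, max 100 uM, 0.5% DMSO) for 48 h. Total RNA then undergoes qRT-PCR for ABCC2 with housekeeping normalization.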

Read-out in test [15]: Broad substrate specificity ATP-binding cassette transporter ABCG2 (Homo sapiens) (UniProt Q9UNQ0)
Description: LTEA_HepaRG_ABCG2: Life Technologies and Expression Analysis (LTEA) Assay for ABC Transporter (ABCG2) using HepaRG (AID 2283465). The method in brief: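 Differentiated HepaRG cells were exposed for 48 h in serum-free induction medium to 8 half-log concentrations, top 100 uM, in 0.5% DMSO. ABCG2 mRNA was measured by qRT-PCR, normalized to ACTB, GAPDH and POLR2A, with bidirectional fitting versus DMSO.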

Read-out in test [16]: ATP-citrate lyase (ACLY), ACLY (gene 47)
Description: LTEA_HepaRG_ACLY: Life Technologies and Expression Analysis (LTEA) Assay for ATP-citrate lyase (ACLY) using HepaRG (AID 2283466). The method in brief: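 Differentiated HepaRG cells exposed 48 h in serum-free induction medium to eight half-log concentrations up to 100 uM in 0.5% DMSO, duplicates. Transcript measured by Fluidigm TaqMan qRT-PCR, normalized to ACTB, GAPDH, POLR2A; bidirectional fit versus DMSO.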

Read-out in test [17]: Peroxisomal acyl-coenzyme A oxidase 1 (ACOX1) gene, ACOX1 (gene 51)
Briefly: LTEA_HepaRG_ACOX1: Life Technologies and Expression Analysis (LTEA) Assay for Peroxisomal acyl-coenzyme A oxidase 1 (ACOX1) gene using HepaRG (AID 2283467). The method in brief:
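HepaRG cells, plated 48 h then switched to serum-free induction medium, were exposed in duplicate for 48 h to 8-point half-log concentrations up to 100 uM in 0.5% DMSO. ACOX1 mRNA was measured by qRT-PCR, normalized to ACTB/GAPDH/POLR2A, and fitted bidirectionally versus DMSO.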

Read-out in test [18]: Alkaline Phosphatase, Placental (ALPP) gene, ALPP (gene 250)
Description: LTEA_HepaRG_ALPP: Life Technologies and Expression Analysis (LTEA) Assay for Alkaline Phosphatase, Placental (ALPP) gene using HepaRG (AID 2283468). The method in brief:
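Using human liver HepaRG cells, chemicals are tested in duplicate over 48 h at half-log concentrations topping at 100 uM; phenobarbital 1 mM serves as induction control. ALPP mRNA change by qRT-PCR, bidirectional fit against vehicle.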

Read-out in test [19]: ABC Transporter (ABCC3), ABCC3 (gene 8714)
Description: LTEA_HepaRG_ABCC3: Life Technologies and Expression Analysis (LTEA) Assay for ABC Transporter (ABCC3) using HepaRG (AID 2283462). The method in brief: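 Transcriptional change of ABCC3 in HepaRG after 48 h treatment, determined by qRT-PCR normalized to endogenous controls. Concentrations spanned eight half-log steps to 100 uM in 0.5% DMSO.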

Chain of Broad substrate specificity ATP-binding cassette transporter ABCG2 (Homo sapiens) (Q9UNQ0 whole entry, looked up): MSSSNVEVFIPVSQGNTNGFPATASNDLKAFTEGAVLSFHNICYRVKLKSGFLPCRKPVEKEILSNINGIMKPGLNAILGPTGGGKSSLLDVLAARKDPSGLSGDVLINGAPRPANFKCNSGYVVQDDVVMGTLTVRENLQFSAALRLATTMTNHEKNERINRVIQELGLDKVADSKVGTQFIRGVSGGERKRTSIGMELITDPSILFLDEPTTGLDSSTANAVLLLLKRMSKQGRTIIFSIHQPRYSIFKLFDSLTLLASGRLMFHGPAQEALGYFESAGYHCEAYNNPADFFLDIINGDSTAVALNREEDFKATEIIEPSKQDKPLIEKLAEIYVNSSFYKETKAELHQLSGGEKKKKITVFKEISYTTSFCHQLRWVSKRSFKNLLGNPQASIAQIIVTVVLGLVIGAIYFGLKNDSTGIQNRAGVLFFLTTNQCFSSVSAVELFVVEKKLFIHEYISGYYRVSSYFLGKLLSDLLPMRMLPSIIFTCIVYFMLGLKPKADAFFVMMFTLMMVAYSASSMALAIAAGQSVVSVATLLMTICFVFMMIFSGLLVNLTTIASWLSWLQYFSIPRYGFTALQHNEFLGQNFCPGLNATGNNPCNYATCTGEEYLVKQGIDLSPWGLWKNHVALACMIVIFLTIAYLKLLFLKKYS

For orientation: AC50 means the concentration at which the activity in the assay is half-maximal. For `CC(C)(C)CC(C)(C)c1ccc(O)c(-n2nc3ccccc3n2)c1`, the outcome in test [1], in test [2], in test [3], in test [4], in test [7] and in test [8] was inactive. Further, the outcome in test [9], in test [10], in test [12], in [13], in [16] and in [17] was inactive. In test [18], the compound was called inactive. In addition, the AC50 was 77.6 µM (active) in [5]; 41 µM (active) in test [6]; 50 µM (active) in test [11]; 50 µM (active) in test [14]; 30.6 µM (active) in [15].

On to `CC(O)CO` (stereo not drawn), for which the outcome in [1], in test [2], in [3], in test [4], in [5] and in [6] was inactive. The result in test [7], in test [8], in [9], in [10], in test [11] and in [12] was inactive. Also, the compound was called inactive in [19], in test [13], in test [14], in test [15], in test [17] and in test [18].

Regarding `CN(C)C=O`, the compound was called inactive in [1], in [2], in test [3], in test [4], in test [5] and in [6]. In addition, the result in test [7], in test [8], in [9], in test [10], in [11] and in test [12] was inactive. For the same compound, the compound was called inactive in test [13], in [14], in [15], in [17] and in test [18].
